Screening data as filed in PubChem BioAssay.
Most compounds without a hit are left out; they make up all but 9.3% or so of the library.
FLuc counter: firefly luciferase modulation, counter-screen for miR-21 project. actives 6.9% (n = 360,000). AID 588342. P08659. Potency, µM (doses to about 57.5 µM), inactives show at the top dose activity change, negative = inhibition, most hits filed as inhibitors. purified FLuc, Km substrates, luminescence inhibition;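 further: plate controls were vehicle for no effect and reference inhibitor for full effect; nearly all actives have a fitted effect of over 55% in size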
Target sequence (P08659 whole entry, looked up): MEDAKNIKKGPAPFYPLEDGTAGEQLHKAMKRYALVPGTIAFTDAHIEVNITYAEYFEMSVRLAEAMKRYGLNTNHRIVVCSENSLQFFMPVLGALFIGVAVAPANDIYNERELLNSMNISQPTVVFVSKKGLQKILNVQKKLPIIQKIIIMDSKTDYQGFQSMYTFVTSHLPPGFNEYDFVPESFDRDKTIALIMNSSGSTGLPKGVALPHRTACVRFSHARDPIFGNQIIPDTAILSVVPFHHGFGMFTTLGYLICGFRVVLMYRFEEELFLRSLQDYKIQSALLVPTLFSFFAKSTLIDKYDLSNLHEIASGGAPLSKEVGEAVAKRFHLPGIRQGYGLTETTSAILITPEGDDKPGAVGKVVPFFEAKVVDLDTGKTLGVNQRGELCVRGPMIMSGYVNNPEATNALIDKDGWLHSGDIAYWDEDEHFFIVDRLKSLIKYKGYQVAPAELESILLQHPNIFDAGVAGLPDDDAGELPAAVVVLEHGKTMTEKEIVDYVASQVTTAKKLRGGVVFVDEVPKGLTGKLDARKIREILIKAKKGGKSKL
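Purified P. pyralis luciferase (10nM final) with 10uM D-luciferin and 10uM ATP (Km levels) in 50mM Tris acetate pH 7.5, 10mM Mg acetate, 0.01% Tween-20, 0.05% BSA; qHTS 6-point titration, ~60 µM downward; luminescence read.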
Rab9 prom act: activators of Rab9 promoter. Huh7 Rab9 promoter-luciferase reporter, luminescence, 24 h. Potency, µM (series often up to 9.22 µM), without a hit: at the highest dose activation, negative = inhibition, usual class: activators. actives 2.8% (n = 320,000). AID 485297; further: % of control where 0% means no effect; nearly all actives have a fitted effect of over 60% in size
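Stable Rab9-luc Huh7, 1500 cells/well, 2 h settle; cmpd in DMSO, 24 h, 37 °C/5% CO2; luciferase reagent 10 min RT; luminescence.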
SMN2 splice enh: enhancers of SMN2 splice variant expression. HEK293 SMN2-luciferase splicing reporter, luminescence, 30-36 h. Potency, µM (titrated, usually from 46.1 µM), without a hit: at the highest dose activity change, positive = activation, most hits filed as activators. actives 2.8% (n = 210,000). AID 1458; further: % of control where 0% means no effect; nearly all actives have a fitted effect of over 55% in size
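qHTS luciferase splicing reporter: luminescence rises when SMN2 exon 7 is included in transfected HEK293 cells. Compound exposure lasted 30-36 h at 37C, with 4.5 mM final sodium butyrate as control, followed by a ONE-Glo read.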
ELG1 genotox: inducers of genotoxicity in HEK293T ELG1-luciferase cells; actives 1.3% (n = 330,000); Potency, µM (titrated, usually from 46 µM), inactives show at the highest dose activity change, positive = activation, actives largely listed as activators; HEK293T ELG1-luciferase reporter, luminescence, 16 h; further: % of control where 0% means no effect; nearly all actives have a fitted effect of over 60% in size
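Luminescence read-out: rising ELG1-luciferase signal, reflecting elevated ELG1 protein under genetic stress, flags genotoxic compounds. Cells were treated for 16 hr at 37 °C before ONE-Glo detection.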
ELG1 DNA repair: blocks ELG1-dependent DNA repair in HEK293T cells; HEK293T ELG1-luciferase reporter, luminescence, 16 h; DNA damage induced by 5-fluorouridine; Potency, µM (doses to about 46.1 µM), for the others: top-dose activity change, negative = inhibition, usual class: inhibitors; AID 504467; actives 2.3% (n = 330,000); further: on the % scale 0 is the no-effect control and ±100 the full control effect; nearly all actives have a fitted effect of over 55% in size
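Reporter activity after DNA damage by 5-fluorouridine is monitored. Compound-treated cells incubate 16 hr at 37 °C, then ONE-Glo is added for 30 min before luminescence reading.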
NPC1 prom act: NPC1 promoter activation; AID 485313; actives 2.4% (n = 320,000); Potency, µM (titrated, usually from 9.22 µM), for the others: at the top dose activation, actives largely listed as activators; Huh7 NPC1 promoter luciferase reporter, 24 h; further: % of control where 0% means no effect; nearly all actives have a fitted effect of over 60% in size
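Readout is luciferase luminescence, reflecting NPC1 promoter activation in stably transfected Huh7 cells after 24 h compound exposure at 37 °C in reduced-serum medium with 10% FBS.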
Active calls of the source: *; ? = inconclusive; . = no result shown; [ ] = dose if it differs, or a comment. The call rests on the fitted dose curve; in most records, active means well fitted curve in the direction sought with a large enough effect; inconclusive means small, poorly fitted or top-dose-only effect, or another doubt; inactive means no such curve, though single readings can be large; an effect the other way counts as inactive or inconclusive. Potency means the concentration at half of the fitted maximal effect.

SMILES	FLuc counter	Rab9 prom act	SMN2 splice enh	ELG1 genotox	ELG1 DNA repair	NPC1 prom act
O=C(Cc1ccccc1F)Nc1nc(-c2ccc(F)c(F)c2)cs1	13µM*	?	.	-24%	-4%	4%
COc1ccccc1Cc1nc2ccccc2nc1SCC(=O)N1CCN(c2ccccc2)CC1	-1%	.	.	.	.	.
CCOc1ccc(C2c3[nH]c4ccccc4c3CCN2C(=O)Cc2cccc(OCC)c2OCC)cc1 (stereo unspecified)	-2%	.	.	.	.	.
CN(C(=O)c1ccc(NC(=O)Cc2cccc(NC(=O)C3CCN(C(=O)c4ccccc4)CC3)c2)cc1)C1CCCC1	-12%	7%	.	5%	?	2%
O=C(CCC1N=C2c3ccccc3N=C(SCc3ccccc3F)N2C1=O)NCc1ccc(F)cc1 (stereo unspecified)	1%	.	.	.	.	.
Nc1cccc(-c2nc3ccc(C(=O)c4ccccc4)cc3[nH]2)c1	0.76µM*	24%	.	?	?	18%
O=C(Cn1cc(SCc2ccc(Cl)cc2)c2ccccc21)N1CCOCC1	24µM*	30%	?	1%	?	22%
Cc1ccc(NC(=O)CCCC2CCCCC2)c(O)c1	8.5µM*	?	.	?	?	?
Cc1cnc(C(=O)Nc2nnc(C3CC3)s2)cn1	-16%	26%	21%	?	?	20%
COc1ccc(-c2cc(C(F)(F)F)n3nc(C)c(-c4ccccc4)c3n2)cc1OC	3%	.	-8%	.	.	.
CC(NC(=O)COC(=O)CN1C(=O)C2CCCCC2C1=O)c1ccccc1 (stereo unspecified)	.	.	.	5%	5%	.
C/C(=N\NC(=O)COc1ccccc1)c1ccc(O)cc1	?	21%	.	9%	?	18%
CC1CCN(Cc2c(O)ccc3c(=O)c(-c4nc5ccccc5s4)c(N)oc23)CC1	11µM*	-4%	20%	-1%	11%	-4%
Cc1ccccc1NC(=O)COc1ccc2c(c1)OC(C)(C)CC2=O	24µM*	?	.	14%	?	?
CCC(=O)Nc1cccc(NC(=O)c2cccc([N+](=O)[O-])c2C)c1	-2%	-3%	-15%	-3%	23µM*	8%
Nc1ccc2nc(-c3ccc(N)c(Cl)c3)[nH]c2c1	6µM*	2.8µM*	?	?	4%	?
Cc1ccccc1Nc1nc(N)nc(COC(=O)c2ccccc2)n1	15µM*	2.2µM*	?	?	?	?
Cc1ccc(N=Cc2c(O)[nH]c3ccccc23)c([N+](=O)[O-])c1	?	0.56µM*	22%	?	?	?
COc1ccc(C(=O)NCc2ccc3c(c2)CCN3C(=O)c2cccc(C)c2)cc1OC	-17%	.	.	.	.	.
CC(=O)NS(=O)(=O)c1ccc(N=NN2CCCCC2)cc1	2%	1%	2%	2%	14%	-2%
CCS(=O)(=O)N1CCCC(C(=O)Oc2ccc(Br)cc2)C1 (stereo unspecified)	-8%	0%	.	0%	-7%	0%
COc1cc(C(=O)Nc2nc(-c3ccc(F)cc3)cs2)ccc1OCC(=O)N1CCOCC1	?	-4%	.	-9%	?	-2%
Nc1ccc2nc(SCC(=O)c3ccccc3)sc2c1	?	11%	.	21%	?	1%
CCCCCc1ccc(S(=O)(=O)NCCc2ccncc2)cc1	-1%	-7%	-58%	4%	?	1%
O=C(O)/C(=C\c1ccc(-c2ccccc2[N+](=O)[O-])o1)c1ccccc1	21µM*	6%	.	4%	-2%	1%
SMILES	FLuc counter	Rab9 prom act	SMN2 splice enh	ELG1 genotox	ELG1 DNA repair	NPC1 prom act
COc1ccc(C(=O)NCc2nnc(SCC(=O)N3CCCc4ccccc43)o2)cc1OC	4%	-1%	22%	0%	1%	-4%
C/C(=N/Nc1ccccc1[N+](=O)[O-])c1ccc([N+](=O)[O-])cc1	-1%	2%[1.84 µM]	.	3%	14%	0%
COc1ccccc1OCCNC(=O)c1cc(F)c(F)cc1Cl	?	0%	22%	3%	?	1%
Cc1ccc(Cn2c(=O)n(-c3cccc(C(F)(F)F)c3)c(=O)c3c(C)c(C)sc32)c(C)c1	1%	.	2%	.	.	.
CN(CC(=O)Nc1ccc(Cl)c(C(F)(F)F)c1)C(=O)c1cn2ccccc2n1	?	-1%	.	23µM*	0%	-5%
O=C(Nc1scc(-c2ccccc2)c1C(=O)O)c1ccccc1Cl	?	1%	.	1%	0%	-3%
Cc1ccc(NC(=S)N(C)C(c2ccccc2)c2ccccc2)cc1C	1%	-2%	.	-7%	13µM*	-3%
COc1ccc(-n2sc3c(c2=S)-c2cc(OC)ccc2NC3(C)C)cc1	5%	1%	-37%	-8%	-2%	-3%
COc1ccccc1NC(=O)Nc1ccc2c(c1)nc(C)n2C	1.5µM*	0.56µM*	13µM*	?	?	0.63µM*
COc1cccc2cc(-c3csc(-c4ccc(Cl)cc4)n3)c(=O)oc12	-5%	.	.	.	.	.
COCCn1c(=NC(=O)c2ccc(S(=O)(=O)N3CCc4ccccc4C3)cc2)sc2cc(S(N)(=O)=O)ccc21	2%	-9%	-15%	0%	3%	-3%
C=CCn1cccc(C(=O)Nc2ccc(N(C)C)cc2)c1=O	8.5µM*	4µM*	.	?	?	3.5µM*
Cc1noc(NS(=O)(=O)c2ccc(NC(=O)/C=C/c3ccc(C(C)C)cc3)cc2)c1C	11µM*	-1%	.	1%	-1%	-1%
Nc1nonc1-c1nc2ccccc2[nH]1	-5%	-3%	?	0%	?	-1%
Cc1nc(NC(C)c2ccccc2)c2c3c(sc2n1)CCC3 (stereo unspecified)	1%	1%	-36%	-2%	?	-1%
CC(=O)Oc1ccc(-c2ccc(C(=O)NCCc3ccc(S(N)(=O)=O)cc3)cc2)cc1	1%	-1%	.	14%	-21%	-5%
C/C(=N\Nc1ncc(Cl)cc1Cl)c1ccccn1	0.17µM*	-13%	-88%	?	?	0%
COc1cccc(CC(=O)Nc2ccc3c(c2)OC2(CCCC2)O3)c1	13µM*	22%	.	3%	?	17%
O=C(c1cccc(-c2nnc(-c3ccccc3)o2)c1)N1CCCCC1	17µM*	?	14µM*	?	?	?
COC(=O)c1ccc(N=NNc2ccc(C(=O)OC)cc2)cc1	?	?	?	18µM*	?	?
COc1ccc(NC(=O)CN(Cc2ccccc2)Cc2ccccc2)cc1S(N)(=O)=O	-1%	-7%	10%[1.84 µM]	0%	2%	-3%
O=C(Nc1nnc(-c2ccc3c(c2)CCCC3)o1)c1ccccc1	19µM*	-6%	-48%	?	?	4%
O=C(NCc1ccccn1)C(=O)N/N=C/c1ccc2c(c1)OCO2	17µM*	10%	.	5%	-10%	-2%
